The nature of experiment [1]: APR_HepG2_CellLoss_72hr: Apredica 72-hour HepG2 Assay for Cell Loss (AID 2282915). As to conditions: high-content imaging. The procedure, abridged:
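HepG2 cells exposed 72 h to compound at 0.39–200 uM (10 concentrations, duplicate) in 0.5% DMSO. Fixed with 3.7% formaldehyde and Hoechst 33342-stained. Imaged at 20x; nuclear count gives cell number, fitted bidirectionally versus DMSO.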

Experiment [2] in a line: APR_HepG2_P-H2AX_72hr: Apredica 72-hour HepG2 Assay for H2AX Phosphorylation (AID 2282916).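 Note: phospho-histone H2A.x immunostain intensity per cell marking DNA damage.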 The conditions noted are these: imaging, actives raise or lower the signal. The procedure, abridged:
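Following 72 hr treatment with 0.39–200 uM compound, HepG2 cells were formaldehyde-fixed, permeabilized and stained for phospho-H2A.x; signal was measured by high-content imaging and fitted bidirectionally against DMSO controls.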

The nature of experiment [3]: APR_HepG2_MitoMembPot_72hr: Apredica 72-hour HepG2 Assay for Mitochondrial Membrane Potential (AID 2282917). The conditions noted are these: imaging, actives raise or lower the signal. The procedure, abridged:
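HepG2 cells dosed 72 hr with compound at 0.39–200 uM in duplicate, 0.5% v/v DMSO final. Mitochondria stained with 250 nM MitoTracker Red CMXRos for 30 min before formaldehyde fixation, imaged by high-content fluorescence; bidirectional fit versus DMSO.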

Experiment [4] in a line: APR_HepG2_MitoticArrest_72hr: Apredica 72-hour HepG2 Assay for Mitotic Arrest (AID 2282918). As to conditions: high-content imaging, actives raise or lower the signal. Put shortly: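 High-content imaging of fixed human HepG2 cells after 72 h compound exposure (0.39–200 uM, duplicates, 0.5% DMSO); mitotic arrest scored from phospho-histone H3 and nuclear Hoechst staining relative to DMSO.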

Experiment [5] in a line: APR_HepG2_MicrotubuleCSK_72hr: Apredica 72-hour HepG2 Assay for Microtubule CSK Stabilty (AID 2282919). As to conditions: HepG2 microtubule cytoskeleton, high-content imaging, actives raise or lower the signal. Put shortly: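 HepG2 cells were exposed 72 hr to compound at 0.39–200 uM in duplicate (0.5% DMSO final), then fixed and permeabilized. Alpha-tubulin immunofluorescence was imaged by high-content microscopy, with bidirectional fitting against DMSO and taxol as positive control.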

Experiment [6] is described as follows: APR_HepG2_P-H2AX_24hr: Apredica 24-hour HepG2 Assay for H2AX Phosphorylation (AID 2282920). The conditions noted are these: high-content imaging, actives raise or lower the signal. The procedure, abridged:
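High-content imaging of phospho-histone H2A.x immunofluorescence, nuclei counterstained with Hoechst 33342, in fixed HepG2 cells. Compounds ran 0.39–200 uM in duplicate for 24 h, final DMSO 0.5%. Signal change fitted both directions against DMSO.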

A short description of experiment [7]: APR_HepG2_StressKinase_72hr: Apredica 72-hour HepG2 Assay for Stress Kinase (AID 2282921). The conditions noted are these: HepG2 stress kinase (phospho-c-Jun) imaging, actives raise or lower the signal. The procedure, abridged:
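Fluorescence intensity of Cy3-tagged anti-phospho-c-Jun antibody, quantified per cell from Hoechst-defined nuclei across six images per well, served as the read-out following 72 h exposure (0.39–200 uM, 0.5% v/v DMSO).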

Experiment [8] can be described thus: APR_HepG2_StressKinase_24hr: Apredica 24-hour HepG2 Assay for Stress Kinase (AID 2282922). The conditions noted are these: HepG2 stress kinase (phospho-c-Jun) imaging, actives raise or lower the signal. Put shortly: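 HepG2 cells exposed 24 h to 0.39–200 uM compound in duplicate (0.5% v/v DMSO final). Cells fixed in 3.7% formaldehyde, permeabilized and immunostained for phospho-c-Jun; read by high-content fluorescence imaging, fitted bidirectionally against DMSO.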

Experiment [9] in a line: APR_HepG2_p53Act_72hr: Apredica 72-hour HepG2 Assay for p53 Activation (AID 2282923).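 Note: average cellular p53 protein immunofluorescence intensity in HepG2 cells.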 The conditions noted are these: high-content imaging, actives raise or lower the signal. Put shortly: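 HepG2 monolayers receive test compounds in duplicate at ten concentrations (0.39 through 200 uM) for 72 hr. They are then formaldehyde-fixed, antibody-labelled for p53, Hoechst-stained and imaged, with activity fitted bidirectionally versus DMSO.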

The nature of experiment [10]: APR_HepG2_MitoMass_72hr: Apredica 72-hour HepG2 Assay for Mitochondrial Mass (AID 2282924).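 Note: MitoTracker Red CMXRos stain intensity per cell imaged as mitochondrial mass.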 The conditions noted are these: high-content imaging, actives raise or lower the signal. Put shortly: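 HepG2 cells dosed 72 hr at 0.39–200 uM (0.5% DMSO), in duplicate. MitoTracker Red CMXRos 250 nM loaded 30 min before formaldehyde fixation; high-content fluorescence imaging, bidirectional fit versus DMSO.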

Experiment [11] in a line: APR_HepG2_NuclearSize_72hr: Apredica 72-hour HepG2 Assay for Nuclear Size (AID 2282925). The conditions noted are these: high-content imaging, actives raise or lower the signal. The procedure, abridged:
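HepG2 cells dosed 72 h at 0.39–200 uM (10 concentrations, duplicate) in 0.5% v/v DMSO final. Fixed, Hoechst 33342-stained nuclei imaged; nuclear diameter measured by automated image analysis. Bidirectional fit versus DMSO.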

Experiment [12] can be described thus: ATG_CRE_CIS: Attagene CIS-FACTORIAL HepG2 Assay for human cAMP Responsive Element (CRE) binding protein 3 (AID 2282926). As to conditions: HepG2 CRE cis-reporter, Attagene multiplexed mRNA; actives raise or lower the signal. The procedure, abridged:
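Multiplexed transcription-unit reporters transfected into HepG2; 24 h dosing; RT-PCR/capillary electrophoresis fluorescence read-out; bidirectional fit vs DMSO.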

Experiment [13] concerns the target CCAAT/enhancer-binding protein beta (Homo sapiens) (UniProt P17676). In words: ATG_C_EBP_CIS: Attagene CIS-FACTORIAL HepG2 Assay for human CCAAT/Enhancer Binding Protein (C/EBP) beta (AID 2282927). The conditions noted are these: HepG2 Attagene cis-factorial transcription factor reporter; actives raise or lower the signal. Put shortly:
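HepG2 transiently transfected with multiplexed reporter units under cis-regulatory promoters reporting endogenous C/EBPb activity. After 24 h exposure, reporter mRNA assayed by RT-PCR, fluorescent labelling, HpaI digestion and capillary electrophoresis; bidirectional fitting versus DMSO.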

Experiment [14] can be described thus: ATG_DR4_LXR_CIS: Attagene CIS-FACTORIAL HepG2 Assay for human Liver X Receptor (LXR), DR4 submotif (AID 2282929). As to conditions: HepG2 Attagene DR4 cis-reporter, mRNA transcription; actives raise or lower the signal. The procedure, abridged: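 The endpoint is DR4-element-driven reporter transcripts after 24 h chemical exposure of transfected HepG2 cells. These were measured via RT-PCR and capillary electrophoresis, and gain or loss of signal was fitted relative to DMSO controls.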

The target in experiment [15] is Aryl hydrocarbon receptor (Homo sapiens) (UniProt P35869). The experiment is described as follows: ATG_Ahr_CIS: Attagene CIS-FACTORIAL HepG2 Assay for human Aryl Hydrocarbon Receptor (Ahr) (AID 2282930). The conditions noted are these: HepG2 AhR cis-factorial reporter transcription; actives raise or lower the signal. Put shortly:
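HepG2 cells transiently transfected with cis-element-driven multiplexed reporter units; endogenous AhR activity read as reporter mRNA 24 h after dosing, via RT-PCR, 6-FAM labelling, HpaI digestion and capillary electrophoresis. Bidirectional fit relative to DMSO.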

Experiment [16] in a line: ATG_AP_1_CIS: Attagene CIS-FACTORIAL HepG2 Assay for human Activator Protein 1 (AP-1) (AID 2282931). As to conditions: HepG2 Attagene cis-factorial AP-1 reporter mRNA; actives raise or lower the signal. The procedure, abridged: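 Readout is reporter transcript level from endogenous transcription factor activity, quantified by RT-PCR with fluorescent primer extension and capillary electrophoresis. Transiently transfected HepG2 cells, 24 h exposure. Curves fitted both directions versus DMSO.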

The nature of experiment [17]: ATG_AP_2_CIS: Attagene CIS-FACTORIAL HepG2 Assay for human Activator Protein 2 (AP-2) (AID 2282932). As to conditions: HepG2 AP-2 cis-reporter, Attagene transcription factor profiling; actives raise or lower the signal. Put shortly: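 Multiplexed mRNA reporter assay in HepG2: cis-regulated units report endogenous factor activity after 24 h treatment. Fluorescence from capillary electrophoresis of RT-PCR products gives the signal, with DMSO as baseline.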

Experiment [18] can be described thus: ATG_BRE_CIS: Attagene CIS-FACTORIAL HepG2 Assay for human Bone Morphogenetic Protein (BMP) Response Element (BRE) (AID 2282933). As to conditions: HepG2 BMP response element reporter, Attagene transcription factor profiling; actives raise or lower the signal. The procedure, abridged:
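After a 24 h chemical treatment, transiently transfected HepG2 cells were lysed for RNA; reporter transcripts were quantified by fluorescent RT-PCR and capillary electrophoresis, normalised to DMSO.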

A short description of experiment [19]: ATG_CMV_CIS: Attagene CIS-FACTORIAL HepG2 Assay for human CMV (Internal Marker) (AID 2282928).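 Note: endpoint acts as a background internal control marker rather than a target.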 The conditions noted are these: HepG2 CMV promoter reporter, transcription factor profiling; actives raise or lower the signal. The procedure, abridged: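 CMV internal-marker background readout in transiently transfected HepG2 cells bearing cis-regulated reporter units. Reporter mRNA is measured 24 h after dosing by RT-PCR and capillary electrophoresis, with bidirectional fitting against DMSO.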

The target of experiment [20] is Retinoic acid receptor alpha (Homo sapiens) (UniProt P10276). The experiment is described as follows: ATG_DR5_RAR_CIS: Attagene CIS-FACTORIAL HepG2 Assay for human Retinoic Acid Receptor Alpha (RARE), DR5 submotif (AID 2282934).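 Note: reporter responds to endogenous RAR alpha beta and gamma in HepG2 not RARA alone.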 The conditions noted are these: HepG2 Attagene cis-factorial RARE DR5 reporter, mRNA; actives raise or lower the signal. The procedure, abridged: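 HepG2 cells transiently transfected with multiplexed reporter units; DR5 cis-element drives reporter through endogenous transcription factors. After 24 h dosing, reporter mRNA quantified by RT-PCR, fluorescent labeling, HpaI digestion and capillary electrophoresis; bidirectional fitting versus DMSO.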
Sequence of Retinoic acid receptor alpha (Homo sapiens) (P10276 whole entry, looked up): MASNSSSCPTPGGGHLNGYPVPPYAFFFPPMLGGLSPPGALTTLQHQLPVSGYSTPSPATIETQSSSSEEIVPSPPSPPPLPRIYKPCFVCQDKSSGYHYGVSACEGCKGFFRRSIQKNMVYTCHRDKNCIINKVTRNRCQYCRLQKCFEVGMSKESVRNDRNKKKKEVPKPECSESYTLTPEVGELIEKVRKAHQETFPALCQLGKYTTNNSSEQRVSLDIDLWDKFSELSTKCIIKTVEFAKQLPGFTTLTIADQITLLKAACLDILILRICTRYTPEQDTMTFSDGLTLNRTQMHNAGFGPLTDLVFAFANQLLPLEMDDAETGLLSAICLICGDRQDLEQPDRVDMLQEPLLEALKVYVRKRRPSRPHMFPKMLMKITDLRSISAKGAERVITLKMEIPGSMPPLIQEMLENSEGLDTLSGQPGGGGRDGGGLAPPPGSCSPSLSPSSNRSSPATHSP

The source made the active and inactive calls. Rule for the calls: active = hit-call score of the fitted dose curve at least 0.9, where 1 is the maximum; inactive = score below 0.9.

Sequence of CCAAT/enhancer-binding protein beta (Homo sapiens) (P17676 whole entry, looked up): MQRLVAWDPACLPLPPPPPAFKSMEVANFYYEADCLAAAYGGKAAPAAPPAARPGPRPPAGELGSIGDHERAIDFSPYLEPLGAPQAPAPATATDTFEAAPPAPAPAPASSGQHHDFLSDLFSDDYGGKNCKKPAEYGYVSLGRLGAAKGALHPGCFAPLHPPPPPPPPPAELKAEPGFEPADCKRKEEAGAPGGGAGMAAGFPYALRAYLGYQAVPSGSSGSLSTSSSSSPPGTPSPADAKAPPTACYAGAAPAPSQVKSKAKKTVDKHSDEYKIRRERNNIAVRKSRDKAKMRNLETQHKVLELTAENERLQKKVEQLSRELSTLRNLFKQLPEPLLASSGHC
Sequence of Aryl hydrocarbon receptor (Homo sapiens) (P35869 whole entry, looked up): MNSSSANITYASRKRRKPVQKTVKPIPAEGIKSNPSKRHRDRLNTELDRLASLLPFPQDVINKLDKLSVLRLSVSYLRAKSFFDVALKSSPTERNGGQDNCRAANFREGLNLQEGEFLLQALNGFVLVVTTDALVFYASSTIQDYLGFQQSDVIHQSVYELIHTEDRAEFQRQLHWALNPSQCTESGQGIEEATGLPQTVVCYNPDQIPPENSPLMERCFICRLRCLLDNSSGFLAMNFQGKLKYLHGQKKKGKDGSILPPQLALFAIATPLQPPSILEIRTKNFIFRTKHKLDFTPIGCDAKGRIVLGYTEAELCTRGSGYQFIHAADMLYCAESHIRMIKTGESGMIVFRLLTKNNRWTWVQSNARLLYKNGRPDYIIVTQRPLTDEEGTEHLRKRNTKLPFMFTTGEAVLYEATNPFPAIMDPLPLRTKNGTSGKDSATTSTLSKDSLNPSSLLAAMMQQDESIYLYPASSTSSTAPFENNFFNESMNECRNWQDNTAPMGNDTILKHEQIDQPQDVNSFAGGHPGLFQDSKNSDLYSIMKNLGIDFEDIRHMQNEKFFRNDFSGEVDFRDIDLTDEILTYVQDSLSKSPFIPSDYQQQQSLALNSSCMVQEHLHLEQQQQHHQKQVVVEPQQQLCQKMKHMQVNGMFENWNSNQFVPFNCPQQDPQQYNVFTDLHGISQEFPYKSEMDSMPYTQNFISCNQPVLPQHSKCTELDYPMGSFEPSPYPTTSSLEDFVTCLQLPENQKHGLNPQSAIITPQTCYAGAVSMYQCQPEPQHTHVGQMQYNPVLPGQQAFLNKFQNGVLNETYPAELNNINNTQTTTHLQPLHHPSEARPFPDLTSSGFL

For `NS(=O)(=O)c1cc2c(cc1Cl)NCNS2(=O)=O`, the result in experiment [1], in experiment [2], in experiment [3], in experiment [4], in [5] and in [6] was inactive. Besides, the outcome in [7], in [8], in experiment [9], in experiment [10], in experiment [11] and in [12] was inactive. The result in experiment [13], in [14], in [15], in experiment [16], in [17] and in [18] was inactive.
Regarding `COCCOC[C@H](CC1(C(=O)NC2CCC(C(=O)O)CC2)CCCC1)C(=O)Oc1ccc2c(c1)CCC2` (stereo not given in full), the call in experiment [1], in experiment [2], in [3], in experiment [4], in [5] and in [6] was inactive. The call in experiment [7], in experiment [8], in experiment [9], in experiment [10], in experiment [11] and in experiment [12] was inactive. The outcome in experiment [13], in experiment [14], in [15], in experiment [16] and in [18] was inactive.
With `CCOC(=O)CCC(=O)OCC`, the outcome in [1], in [2], in experiment [3], in experiment [4], in experiment [5] and in experiment [6] was inactive. Also, the compound was called inactive in [7], in experiment [8], in experiment [9], in [10], in [12] and in experiment [13]. In addition, the result in experiment [19], in experiment [14], in experiment [16] and in experiment [17] was inactive. Also, in [15], the AC50 was 75.7 µM (active).
On to `COc1cc(/C=C/C(=O)CC(=O)/C=C/c2ccc(O)c(OC)c2)ccc1O`, for which the AC50 in experiment [1] is 9.56 µM (active); in experiment [2], 15.1 µM (active); in experiment [4], 22 µM (active); in experiment [5] it was 15.9 µM (active); in [6] it was 76.1 µM (active); in [7] it was 11.2 µM (active). Also, the AC50 is 47.9 µM (active) in [8]; 19.1 µM (active) in [9]; 22.2 µM (active) in experiment [10]; 58.3 µM (active) in experiment [14]; 55.2 µM (active) in [15]; 54.7 µM (active) in experiment [16]. Moreover, the AC50 in experiment [20] was 25.9 µM (active). Besides, the outcome in [3], in experiment [11], in [12], in experiment [13] and in experiment [18] was inactive.

For orientation: AC50 means the midpoint of the concentration-response curve, whichever way the signal moves.

These data come from PubChem BioAssay (EPA / NIEHS).
